The values below come from PubChem BioAssay (NCATS).

Experiment [1] concerns the target Lysosomal acid glucosylceramidase (Homo sapiens) (UniProt P04062). The experiment can be described thus: Glucocerebrosidase-p2 (AID 348; in the data active means potency below about 10 µM; further: potency means the concentration at half of the fitted maximal effect). To be noted: purified GBA, blue fluorogenic substrate, 40 min. In a few lines:
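Normal human glucocerebrosidase (0.2 nM) with blue fluorogenic substrate (80 uM final) in citrate/phosphate pH 5.9 with 10mM sodium taurocholate, 0.01% tween-20; 40 min RT, NaOH/glycine stop; fluorescence Ex 365/Em 440; AC50 from a titration from 0.6 nM upwards.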

Experiment [2] is described as follows: AP1 Signaling Pathway (AID 357; active means well fitted curve in either direction with a large enough effect, not every such curve was filed as active;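 further: ME-180 reporter cells stimulated with EGF at its EC50 level; on the % scale 0 is the no-effect control and ±100 the full control effect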). The following applies: ME-180 AP-1-bla reporter, EGF-induced, beta-lactamase ratio, 5 h; at 7.69 µM (top of the series) unless noted. Summed up: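 Modulation of EGF-driven AP-1 transcription was assessed with a beta-lactamase reporter in ME-180 cells. Compound and EC50 EGF were co-incubated 5 hours at 37 °C before 2.5-hour CCF4 loading at room temperature and dual-emission reading.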

Experiment [3] in a line: NFAT Signaling Pathway (AID 444; active means well fitted curve in either direction with a large enough effect, not every such curve was filed as active;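 further: carbachol stimulus at about its EC50 of 1 µM final; on the % scale 0 is the no-effect control and ±100 the full control effect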). The following applies: Jurkat NFAT-bla M1, carbachol, beta-lactamase ratio, 5 h; at 7.69 µM (top of the series) unless noted. Summed up:
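Jurkat cells with NFAT-driven β-lactamase reporter and co-expressed M1 receptor, stimulated with carbachol (final 1 uM, ~EC50), compound titration, 5 h at 37 °C. CCF4 loaded 1 h at RT; 460/530 nm ratio gave %activity and AC50.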

Experiment [4] in a line: Stat Signaling Pathway (AID 446; active means well fitted curve in either direction with a large enough effect, not every such curve was filed as active;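 further: ME-180 cervical cancer cells given 40 pM IL-6 alongside compound; SIE-controlled beta-lactamase reporter measured as 460/530 nm FRET emission ratio; on the % scale 0 is the no-effect control and ±100 the full control effect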). To be noted: ME-180 (cervical carcinoma) SIE beta-lactamase reporter, IL-6 stimulated, 5 h; at 7.69 µM (top of the series) unless noted. Summed up: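 Emission at 460 and 530 nm (excitation 405 nm) reports SIE-controlled beta-lactamase in ME-180 cells. Cells received compound with 40 pM IL-6 for 5 hrs at 37 C; data scaled between 300 pM IL-6 and 125 nM JAK-inhibitor controls.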

The target of experiment [5] is Glucocorticoid receptor (Homo sapiens) (UniProt P04150). The experiment can be described thus: GR-GFP Redistribution (AID 450;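 active means compounds whose dose series gives a full or clear partial fitted curve of increased nuclear translocation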; further: potency means the concentration at half of the fitted maximal effect). The following applies: U2OS GR-GFP nuclear translocation, laser cytometry, 2 h.
For experiment [6] the target is unchanged. Put plainly: GR-EFC Redistribution (AID 451; calls by dose curve; further: potency means the concentration at half of the fitted maximal effect). To be noted: CHO-K1 GR-EFC translocation, beta-gal luminescence, 2 h. In a few lines: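 CHO-K1 cells expressing nuclear EA and GR-ED fragments of b-gal; compounds titrated up to 46 uM final, 2 h at 37 C. GR nuclear translocation read as complemented b-gal luminescence after 1 h RT detection.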
The target in experiment [7] is Mitogen-activated protein kinase 10 (Mus musculus) (UniProt Q61831). Put plainly: JNK3 AlphaScreen Assay (AID 530; active means well fitted curve in either direction with a large enough effect, not every such curve was filed as active;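 further: kinase came from lysate of stimulated human HepG2 cells; signal reports phosphorylation of biotinylated GST-cJun 1-79 at Ser73 with 10 µM ATP; on the % scale 0 is the no-effect control and ±100 the full control effect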). To be noted: JNK3 lysate, c-Jun phosphorylation; series mostly up to 57.1 µM. Summed up:
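HepG2 lysate (IL-1b/TNFa pre-activated) + biotin-GST-cJun 1-79 + anti-pSer73 cJun; cpd titration, 15 min RT; ATP 10 uM start; Tris pH 7.6, MgCl2, DTT, vanadate; beads in EDTA buffer; AlphaScreen.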
In general terms: Alpha assays give light when donor and acceptor beads are brought close together.

Experiment [8] deals with Cytochrome P450 3A4 (Homo sapiens) (UniProt P08684). Put plainly: qHTS Assay for Activators of Cytochrome P450 3A4 (AID 885). Further: nearly all actives have a fitted effect of over 65% in size. To be noted: recombinant CYP3A4, Luciferin-PPXE luminescence, 60 min; series mostly up to 57.1 µM. Summed up: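 Activators are scored by enhanced luminescence from CYP3A4 conversion of luciferin-PPXE (25uM, equal to KM) to luciferin, after 60 min at RT with an NADPH-regenerating system.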

The target in experiment [9] is Dual specificity protein kinase CLK4 (Homo sapiens) (UniProt Q9HAZ1). Put plainly: qHTS Assay for Inhibitors of CDC-like Kinase 4 (Kinase-Glo Assay) (AID 1770). Further: nearly all actives have a fitted effect of over 65% in size. Further: potency means the concentration at half of the fitted maximal effect. The following applies: recombinant Clk4, Kinase-Glo ATP depletion luminescence; series mostly up to 66.7 µM. Summed up: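 Recombinant human Clk4 (25 nM) phosphorylated RS repeat peptide (100 uM) with 1 uM ATP in Tris pH 7.5/MgCl2/EGTA/DTT/Triton buffer for 4.5 h at room temperature. Residual ATP was quantified by Kinase-Glo luciferase luminescence.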

For experiment [10] the target is unchanged. Put plainly: qHTS Assay for Inhibitors of CDC-like Kinase 4 (ADP-Glo Assay) (AID 1771). Further: nearly all actives have a fitted effect of over 70% in size. Further: potency means the concentration at half of the fitted maximal effect. The following applies: recombinant CLK4, ADP-Glo luminescence; series mostly up to 80 µM. In a few lines:
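25 nM Clk4, 100 uM RS peptide, 1 uM ATP (final); 2 mM MgCl2, 0.5 mM EGTA, 2.5 mM DTT, 0.01% Triton X-100; 1 hr RT. ADP-Glo readout: ATP depletion 45 min, conversion/luciferase 30 min, luminescence.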
For orientation: qHTS replaces the single test concentration by a dilution series.

Experiment [11] addresses Ubiquitin carboxyl-terminal hydrolase 1 (Homo sapiens) (UniProt O94782). The experiment can be described thus: Inhibitors of USP1/UAF1: Pilot qHTS (AID 504865).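 Further: rhodamine fluorescence freed from ubiquitin-rhodamine substrate followed over time; top concentration of the series differs between compounds; on the % scale 0 is the no-effect control and ±100 the full control effect; nearly all actives have a fitted effect of over 35% in size.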 The following applies: purified USP1/UAF1, Ub-rhodamine cleavage fluorescence; series mostly up to 54.9 µM. Summed up:
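USP1/UAF1 complex (1nM) preincubated with compound 15 min at room temperature, then Ub-Rho substrate (150nM final) added. Fluorescence read kinetically at 480/540 nm, 6 reads every 60 seconds. Buffer: 50mM HEPES pH 7.8, 0.5mM EDTA, 0.1 mg/ml BSA, 1mM TCEP, 0.01% Tween-20.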

Experiment [12] can be described thus: Primary qHTS for small molecule stabilizers of the endoplasmic reticulum resident proteome: Secreted ER Calcium Modulated Protein (SERCaMP) assay (AID 1508630). Further: on the % scale 0 is the no-effect control and ±100 the full control effect. The following applies: SH-SY5Y GLuc-SERCaMP (Gaussia luciferase released on ER calcium loss) secretion, thapsigargin, luminescence; series mostly up to 38.4 µM. Summed up:
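The SH-SY5Y reporter protocol was run at 3 concentrations up to 38.3 uM (primary) or 11 concentrations (follow-up): 16 h compound, 100 nM thapsigargin for 4 h, then extracellular luciferase luminescence.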

Experiment [13] addresses Cytochrome P450 1A2 (Homo sapiens) (UniProt P05177). Put plainly: p450-cyp1a2 (AID 410; calls by dose curve; further: potency means the concentration at half of the fitted maximal effect;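 on activity change, negative = inhibition: -100% = full effect of reference inhibitor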). To be noted: recombinant CYP1A2, luciferin-ME demethylation, luminescence; series mostly up to 57 µM. Summed up: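 20nM CYP1A2, 100uM Luciferin-ME (=Km), 100mM KPO4; cpd 10 min RT; +NADPH regen, 60 min RT; stop/detect 20 min; luminescence. Normalized to furafylline 57 uM = full inhibition.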

Experiment [14] concerns the target 3',5'-cyclic-AMP phosphodiesterase 4B (Homo sapiens) (UniProt Q07343). Put plainly: qHTS Assay for Inhibitors of PDE-IV (AID 607; active means well fitted activation curve with a large enough effect in the main read-out, with a control signal flat, not every such curve was filed as active; further: % of control where 0% means no effect). To be noted: HEK293 ACTOne CNG channel cells, membrane potential fluorescence; series mostly up to 22.9 µM. Summed up:
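The readout is membrane depolarisation from a cAMP-sensing CNG channel, detected with a potential dye at ex 535/em 590. Cells were HEK293-derived (endogenous PDE-IV) at 1000 cells/well, titrated up to 22.9 uM final.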

The target of experiment [15] is Dual specificity protein kinase CLK4 (Homo sapiens) (UniProt Q9HAZ1). The experiment can be described thus: qHTS Assay for Inhibitors of CDC-like Kinase 4 (ADP-FP Assay) (AID 1795). Further: on the % scale 0 is the no-effect control and ±100 the full control effect; nearly all actives have a fitted effect of over 60% in size. To be noted: Transcreener ADP fluorescence polarization; series mostly up to 50 µM. Summed up:
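Recombinant human Clk4 (6.25 nM) phosphorylated RS repeat peptide (100 uM) with 1 uM ATP in Tris pH 7.5/MgCl2/EGTA/DTT/Triton buffer for one hour. ADP was quantified by Transcreener competitive fluorescence polarization against an ADP calibration curve.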

For experiment [16], the target named is Cytochrome P450 3A4 (Homo sapiens) (UniProt P08684). The experiment can be described thus: qHTS Assay for Inhibitors and Substrates of Cytochrome P450 3A4 (AID 884). Further: potency means the concentration at half of the fitted maximal effect; nearly all actives have a fitted effect of over 50% in size. The following applies: recombinant CYP3A4, Luciferin-PPXE luminescence; series mostly up to 57.1 µM. Summed up:
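Luminescent readout of luciferin produced by CYP3A4 (20 nM) dealkylation of Luciferin-PPXE, 25 uM (its KM). NADPH-driven reaction ran 60 min at RT after 10 min compound preincubation; data scaled to 57 uM ketoconazole as 100% inhibition.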

Experiment [17] concerns the target Cytochrome P450 2D6 (Homo sapiens) (UniProt P10635). The experiment can be described thus: qHTS Assay for Inhibitors and Substrates of Cytochrome P450 2D6 (AID 891). Further: potency means the concentration at half of the fitted maximal effect; nearly all actives have a fitted effect of over 60% in size. The following applies: recombinant CYP2D6, luciferin-ME EGE luminescence; series mostly up to 57.1 µM. Summed up:
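Luminescent read-out of luciferin formed by 5 nM human CYP2D6 demethylating 30 uM Luciferin-ME EGE (Km level) over 60 min at room temperature after NADPH regeneration addition. Data normalized to full inhibition by 1.43 uM quinidine.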

The target in experiment [18] is Cytochrome P450 2C19 (Homo sapiens) (UniProt P33261). The experiment can be described thus: qHTS Assay for Inhibitors and Substrates of Cytochrome P450 2C19 (AID 899). Further: potency means the concentration at half of the fitted maximal effect; nearly all actives have a fitted effect of over 60% in size. The following applies: recombinant CYP2C19, luciferin-H EGE luminescence; series mostly up to 57.1 µM. In a few lines:
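5 nM human CYP2C19 with 10uM Luciferin-H EGE (at KM) in 50mM KPO4, compound preincubated 10 min at 37C, then NADPH regeneration for 60 min at 37C. Luciferin read by luminescence after detection reagent; normalized to 57uM ketoconazole as full inhibition.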

A number with no mark means an inactive call. Inconclusive results are not listed. The source made the active and inactive calls. Unless noted, the call rests on the fitted dose curve; in most records, active means well fitted curve in the direction sought with a large enough effect; inconclusive means small, poorly fitted or top-dose-only effect, or another doubt; inactive means no such curve, though single readings can be large; an effect the other way counts as inactive or inconclusive. Some results are limits rather than exact numbers.

Sequence of Cytochrome P450 1A2 (Homo sapiens) (P05177 whole entry, looked up): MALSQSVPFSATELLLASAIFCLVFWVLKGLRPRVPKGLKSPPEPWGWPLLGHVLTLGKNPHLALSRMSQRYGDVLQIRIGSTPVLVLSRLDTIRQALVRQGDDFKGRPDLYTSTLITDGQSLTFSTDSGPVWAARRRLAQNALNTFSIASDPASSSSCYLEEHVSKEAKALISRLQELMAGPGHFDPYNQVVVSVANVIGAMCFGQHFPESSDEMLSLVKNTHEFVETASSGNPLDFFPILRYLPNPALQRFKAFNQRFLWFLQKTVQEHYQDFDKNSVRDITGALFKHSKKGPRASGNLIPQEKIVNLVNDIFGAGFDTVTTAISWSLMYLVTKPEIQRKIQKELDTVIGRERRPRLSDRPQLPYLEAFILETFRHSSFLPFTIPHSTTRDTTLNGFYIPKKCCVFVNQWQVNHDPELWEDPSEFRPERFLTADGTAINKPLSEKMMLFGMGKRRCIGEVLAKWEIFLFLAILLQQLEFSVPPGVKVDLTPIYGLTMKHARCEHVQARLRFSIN
Sequence of Dual specificity protein kinase CLK4 (Homo sapiens) (Q9HAZ1 whole entry, looked up): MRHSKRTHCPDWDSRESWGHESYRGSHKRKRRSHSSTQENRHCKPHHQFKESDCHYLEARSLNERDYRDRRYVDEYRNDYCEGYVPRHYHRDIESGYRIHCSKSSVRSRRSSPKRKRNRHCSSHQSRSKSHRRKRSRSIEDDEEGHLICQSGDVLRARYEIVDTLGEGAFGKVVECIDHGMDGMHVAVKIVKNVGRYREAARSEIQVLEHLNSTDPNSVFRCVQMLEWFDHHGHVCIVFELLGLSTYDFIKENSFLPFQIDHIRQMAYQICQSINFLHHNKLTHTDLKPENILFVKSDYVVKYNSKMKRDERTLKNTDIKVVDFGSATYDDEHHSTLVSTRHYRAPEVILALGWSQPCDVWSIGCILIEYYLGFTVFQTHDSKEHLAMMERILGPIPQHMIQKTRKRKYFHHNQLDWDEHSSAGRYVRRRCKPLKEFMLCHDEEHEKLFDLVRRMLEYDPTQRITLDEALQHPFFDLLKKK
Sequence of Ubiquitin carboxyl-terminal hydrolase 1 (Homo sapiens) (O94782 whole entry, looked up): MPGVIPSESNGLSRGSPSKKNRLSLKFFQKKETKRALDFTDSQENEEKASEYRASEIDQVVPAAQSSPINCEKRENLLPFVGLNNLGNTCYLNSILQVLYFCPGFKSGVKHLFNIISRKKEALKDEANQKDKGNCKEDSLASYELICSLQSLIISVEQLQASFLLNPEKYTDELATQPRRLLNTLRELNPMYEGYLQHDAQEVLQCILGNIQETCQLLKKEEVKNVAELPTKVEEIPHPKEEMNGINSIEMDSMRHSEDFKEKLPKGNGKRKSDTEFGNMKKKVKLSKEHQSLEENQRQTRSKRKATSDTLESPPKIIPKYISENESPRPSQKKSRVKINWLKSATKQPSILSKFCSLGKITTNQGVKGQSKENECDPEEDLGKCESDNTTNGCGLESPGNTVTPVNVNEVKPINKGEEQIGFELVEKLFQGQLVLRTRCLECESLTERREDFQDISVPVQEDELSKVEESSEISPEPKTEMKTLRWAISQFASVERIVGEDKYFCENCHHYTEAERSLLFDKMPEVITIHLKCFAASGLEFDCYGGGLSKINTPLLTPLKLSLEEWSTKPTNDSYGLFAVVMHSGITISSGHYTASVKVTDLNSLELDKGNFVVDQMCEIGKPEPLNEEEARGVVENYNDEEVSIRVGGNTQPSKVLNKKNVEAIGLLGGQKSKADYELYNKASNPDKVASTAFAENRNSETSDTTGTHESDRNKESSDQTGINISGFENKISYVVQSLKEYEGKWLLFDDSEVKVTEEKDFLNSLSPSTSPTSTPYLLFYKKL
Sequence of Cytochrome P450 3A4 (Homo sapiens) (P08684 whole entry, looked up): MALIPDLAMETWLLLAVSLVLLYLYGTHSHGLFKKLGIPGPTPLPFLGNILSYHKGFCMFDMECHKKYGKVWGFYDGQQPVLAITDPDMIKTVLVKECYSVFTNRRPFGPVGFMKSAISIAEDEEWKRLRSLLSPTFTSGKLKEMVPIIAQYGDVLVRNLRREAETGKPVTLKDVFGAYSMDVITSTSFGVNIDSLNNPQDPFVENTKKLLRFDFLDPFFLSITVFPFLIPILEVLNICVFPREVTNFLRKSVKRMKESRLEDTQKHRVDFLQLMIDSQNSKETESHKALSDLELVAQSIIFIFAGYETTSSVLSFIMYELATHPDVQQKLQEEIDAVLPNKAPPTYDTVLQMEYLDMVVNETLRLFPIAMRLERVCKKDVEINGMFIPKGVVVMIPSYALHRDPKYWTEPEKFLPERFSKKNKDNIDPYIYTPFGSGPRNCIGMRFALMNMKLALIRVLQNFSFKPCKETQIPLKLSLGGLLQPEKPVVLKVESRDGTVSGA
Sequence of Glucocorticoid receptor (Homo sapiens) (P04150 whole entry, looked up, the tested form may be a part): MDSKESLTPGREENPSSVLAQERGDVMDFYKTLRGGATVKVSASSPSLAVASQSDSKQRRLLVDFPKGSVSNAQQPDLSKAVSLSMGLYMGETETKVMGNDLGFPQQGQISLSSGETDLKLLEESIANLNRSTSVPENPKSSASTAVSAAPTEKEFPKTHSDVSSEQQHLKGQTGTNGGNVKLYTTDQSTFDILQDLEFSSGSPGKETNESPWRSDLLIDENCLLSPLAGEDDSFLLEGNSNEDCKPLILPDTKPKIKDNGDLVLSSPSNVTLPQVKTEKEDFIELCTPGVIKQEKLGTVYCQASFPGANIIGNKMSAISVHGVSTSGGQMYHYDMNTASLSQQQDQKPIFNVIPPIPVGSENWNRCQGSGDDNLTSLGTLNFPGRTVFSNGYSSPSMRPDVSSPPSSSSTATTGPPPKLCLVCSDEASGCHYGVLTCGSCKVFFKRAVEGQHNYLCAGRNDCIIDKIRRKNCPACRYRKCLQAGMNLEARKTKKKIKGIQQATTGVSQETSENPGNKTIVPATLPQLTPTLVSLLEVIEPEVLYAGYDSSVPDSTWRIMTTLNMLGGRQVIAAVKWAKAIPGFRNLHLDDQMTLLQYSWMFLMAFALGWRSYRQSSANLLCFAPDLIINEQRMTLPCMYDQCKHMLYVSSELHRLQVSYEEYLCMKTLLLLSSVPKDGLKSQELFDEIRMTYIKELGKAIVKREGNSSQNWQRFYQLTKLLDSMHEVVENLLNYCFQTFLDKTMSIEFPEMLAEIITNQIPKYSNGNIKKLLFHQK
Sequence of Lysosomal acid glucosylceramidase (Homo sapiens) (P04062 whole entry, looked up): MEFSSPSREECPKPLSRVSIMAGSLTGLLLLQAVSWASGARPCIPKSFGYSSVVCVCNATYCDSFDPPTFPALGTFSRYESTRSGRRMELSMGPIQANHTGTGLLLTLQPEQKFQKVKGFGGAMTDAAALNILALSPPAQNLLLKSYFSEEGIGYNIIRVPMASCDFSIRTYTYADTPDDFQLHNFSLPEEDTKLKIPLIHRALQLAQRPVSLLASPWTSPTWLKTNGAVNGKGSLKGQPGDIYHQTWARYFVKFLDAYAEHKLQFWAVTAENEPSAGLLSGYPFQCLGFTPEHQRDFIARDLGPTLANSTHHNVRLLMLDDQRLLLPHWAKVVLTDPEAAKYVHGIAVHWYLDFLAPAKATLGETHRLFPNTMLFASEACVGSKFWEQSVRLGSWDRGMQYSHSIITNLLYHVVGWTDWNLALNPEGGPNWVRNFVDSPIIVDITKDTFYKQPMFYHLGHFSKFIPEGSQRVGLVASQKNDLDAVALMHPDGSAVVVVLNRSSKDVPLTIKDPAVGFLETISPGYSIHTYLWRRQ
Sequence of 3',5'-cyclic-AMP phosphodiesterase 4B (Homo sapiens) (Q07343 whole entry, looked up): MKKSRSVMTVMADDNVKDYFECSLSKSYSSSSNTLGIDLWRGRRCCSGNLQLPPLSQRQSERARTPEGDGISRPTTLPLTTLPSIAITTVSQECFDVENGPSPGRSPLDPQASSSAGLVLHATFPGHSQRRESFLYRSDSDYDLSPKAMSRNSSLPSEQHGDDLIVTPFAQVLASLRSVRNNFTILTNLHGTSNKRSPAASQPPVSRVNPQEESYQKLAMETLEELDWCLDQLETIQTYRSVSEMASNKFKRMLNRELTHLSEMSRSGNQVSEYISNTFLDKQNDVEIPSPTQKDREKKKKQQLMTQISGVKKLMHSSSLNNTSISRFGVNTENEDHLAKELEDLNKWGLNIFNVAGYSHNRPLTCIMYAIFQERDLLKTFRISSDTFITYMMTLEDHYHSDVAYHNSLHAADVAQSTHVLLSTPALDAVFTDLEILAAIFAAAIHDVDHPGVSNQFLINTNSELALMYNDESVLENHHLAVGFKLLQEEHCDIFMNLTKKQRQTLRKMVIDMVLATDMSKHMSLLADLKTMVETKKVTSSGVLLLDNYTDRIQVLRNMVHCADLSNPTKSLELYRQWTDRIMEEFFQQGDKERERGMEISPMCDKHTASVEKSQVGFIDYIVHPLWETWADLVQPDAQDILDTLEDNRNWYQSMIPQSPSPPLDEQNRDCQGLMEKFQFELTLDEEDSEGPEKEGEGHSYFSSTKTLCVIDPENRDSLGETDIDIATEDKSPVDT
Sequence of Cytochrome P450 2C19 (Homo sapiens) (P33261 whole entry, looked up): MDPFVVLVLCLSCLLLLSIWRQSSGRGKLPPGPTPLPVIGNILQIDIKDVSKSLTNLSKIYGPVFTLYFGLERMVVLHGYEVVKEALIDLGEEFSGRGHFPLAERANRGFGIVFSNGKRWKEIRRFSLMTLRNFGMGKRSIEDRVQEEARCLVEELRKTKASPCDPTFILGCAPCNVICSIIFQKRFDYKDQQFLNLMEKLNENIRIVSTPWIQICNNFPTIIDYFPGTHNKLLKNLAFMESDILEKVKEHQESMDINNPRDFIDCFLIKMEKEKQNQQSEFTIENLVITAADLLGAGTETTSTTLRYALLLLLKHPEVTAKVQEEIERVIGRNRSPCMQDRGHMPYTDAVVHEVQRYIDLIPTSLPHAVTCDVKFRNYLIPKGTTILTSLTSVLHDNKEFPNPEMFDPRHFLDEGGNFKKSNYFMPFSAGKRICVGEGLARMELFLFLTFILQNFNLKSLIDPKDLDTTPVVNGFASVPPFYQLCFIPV

On to `COc1ccccc1CNc1cc(-c2ccccc2Cl)ncn1`, for which the Potency in [1] is more than 11.4 µM; in experiment [5], more than 46 µM; in experiment [6] it was more than 46 µM; in [9], 25.1 µM (active); in [10], 15.8 µM (active). Further, the activity change, negative = inhibition is -13.2% in [2] and 0.444% in experiment [3]. For the same compound, the activity, negative = inhibition in experiment [4] was -1.65%. The Potency result in experiment [7], in [8] and in experiment [11] was “inactive” each time. Besides, the outcome in [12] was inactive.

With `Cc1cnc(CNc2cc(-c3ccc(C(=O)N(C)C)cc3)ncn2)cn1`, the activity change, negative = inhibition in experiment [2] is 19.2%; in experiment [3] it was 15.2%. For the same compound, the Potency result in experiment [13], in [7], in experiment [14] and in experiment [11] was “inactive” each time. For the same compound, the activity, negative = inhibition in experiment [4] was 6.75%. In addition, the Potency in [5] is more than 46 µM; in [6], more than 46 µM; in experiment [9], 12.6 µM (active); in experiment [10], 14.1 µM (active). In experiment [12], the outcome was inactive.

In the case of `FC(F)(F)c1ccccc1-c1cc(NCc2cccnc2)ncn1`, the Potency was more than 11.4 µM in [1], 3.98 µM (active) in [13], more than 46 µM in experiment [5] and more than 46 µM in experiment [6]. The activity change, negative = inhibition was -2.3% in [2] and 4.08% in experiment [3]. Further, the activity, negative = inhibition in experiment [4] is -3%. For the same compound, the Potency entry in experiment [7], in [14], in experiment [8], in [9], in experiment [15] and in [11] was “inactive” in each case. Also, the result in experiment [12] was inactive.

As to `COc1cccc(Cn2c(=O)cnc3cnc(OCc4ccccc4)nc32)c1`, the Potency in [1] is more than 11.4 µM; in experiment [5] it was more than 9.22 µM; in experiment [6], more than 46 µM. The results for the activity change, negative = inhibition in experiment [2] and in experiment [3] were -24.3% and -4.5%, respectively. For the same compound, the activity, negative = inhibition in experiment [4] was -13.2%. In addition, the Potency entry in experiment [7], in [8], in experiment [9], in [10] and in experiment [11] was “inactive” throughout. In addition, the outcome in experiment [12] was inactive.

For the compound `COc1ccc2[nH]cc(CCNc3nc(-c4cccnc4)nc4ccccc34)c2c1`, the activity change, negative = inhibition in experiment [2] was -14.3%. Further, the Potency is 0.501 µM (active) in experiment [13]; more than 46 µM in experiment [5]; more than 46 µM in experiment [6]; 1.58 µM (active) in [16]; 6.31 µM (active) in experiment [17]; 501 nM (active) in experiment [18]. Moreover, the Potency in [9] is 11.2 µM (active); in [10], 7.94 µM (active). For the same compound, the activity, negative = inhibition in experiment [4] was -15.6%. The Potency entry in [7], in [8] and in experiment [11] was “inactive” each time. Besides, the result in [12] was inactive.
